Compound activity deposited in PubChem BioAssay by National Center for Advancing Translational Sciences (NCATS).
In the library only some 19% were active in any assay of this set; here they are far more common.
DT40 TDP1 CPT – growth inhibition of DT40 Tdp1-/-;hTDP1 cells with camptothecin (screen for TDP1 inhibitors) | chicken DT40 Tdp1-/-;hTDP1 cells + 20 nM CPT, ATP luminescence, 48 h | hit rate 12% among 420,000 | AID 686979 | Potency, µM (titrated, usually from 46.2 µM), actives largely listed as inhibitors; also: nearly all actives have a fitted effect of over 55% in size
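Cell growth measured by CellTiter-Glo luminescence after a minimum 48 h, 37 C compound exposure with 20 nM CPT in Tdp1-knockout DT40 cells stably expressing hTDP1, seeded 400/well; qHTS titration format.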
HT1080 IDH1KD tx – HT-1080 IDH1 knockdown cell toxicity (counter line); AID 686971; HT-1080 IDH1 knockdown viability, ATP luminescence, 48 h; hit rate 2% among 360,000; Potency, µM (top dose mostly 46.1 µM), hits mostly cytotoxic
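After a 2 h attachment period, IDH1KD HT-1080 cells took pin-transferred compound for 48 h at 37 °C; ATP-based luminescence after 10 min room-temperature reagent incubation reported viability.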
IL1B secr inh – blocks inflammasome-driven IL-1 beta release; activity change, % at 57.5 µM; THP-1 LPS/ATP IL-1B secretion, AlphaLISA, 16 h; active compounds read low; hit rate 4.7% among 360,000; in the data active = activity change below about -50%; inconclusive = mostly about -30% to -49%
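Secreted IL-1B measured by AlphaLISA bead assay after 16 h compound exposure of THP-1 cells; compounds (final up to 57.5 uM) added 1 h before LPS (250 ng/mL) and ATP (1.25 mM) stimulation; lower signal means less secretion.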
HT1080-NT tox – kills 2HG-producing HT-1080-NT fibrosarcoma cells. HT-1080-NT fibrosarcoma viability, CellTiter-Glo ATP luminescence, 48 h. Potency, µM (titrated, usually from 46.1 µM), usual class: cytotoxic. hit rate 1.6% among 360,000. AID 686970;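 also: NT is the 2HG producing partner of a matched IDH1 knockdown line; nearly all actives have a fitted effect of over 55% in size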
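HT-1080-NT fibrosarcoma cells (2HG-overproducing), 750 cells/well in RPMI with 5% FBS, dosed after 2 h and incubated 48 h at 37C. CellTiter-Glo luminescence normalized to DMSO and no-cell wells; concentration-response curves fitted and classed.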
DT40 TDP1 no CPT – qHTS for Inhibitors of human tyrosyl-DNA phosphodiesterase 1 (TDP1): qHTS in cells in absence of CPT; DT40 Tdp1-/- hTDP1 cells, no CPT, ATP luminescence, 48 h; Potency, µM (highest dose often 46.2 µM), hits mostly inhibitors; hit rate 15% among 420,000; AID 686978, 2013; also: nearly all actives have a fitted effect of over 55% in size
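Camptothecin absent (DMSO only). Human TDP1-complemented DT40 knockout cells, 400 cells/well, 37 °C for minimum 48 hr; ATP measured via CellTiter-Glo, 30 min dark incubation, luminescence.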
A number is an active result; – = inactive; ? = inconclusive; · = no result given; [ ] = another dose, or the depositor's remark. Unless noted, calls follow the shape of the dose curve; as a rule, active = well fitted curve in the direction sought with a large enough effect; inconclusive = small, poorly fitted or top-dose-only effect, or another doubt; inactive = no such curve, though single readings can be large; an effect the other way counts as inactive or inconclusive.

SMILES	DT40 TDP1 CPT	HT1080 IDH1KD tx	IL1B secr inh	HT1080-NT tox	DT40 TDP1 no CPT
COc1ccc(C(C(=O)NC2CCCC2)N(C(=O)c2ccoc2C)c2ccc(C)cc2)cc1 (stereo not given)	18µM	–	–	–	16µM
COc1ccc(Cl)cc1Nc1cc(C)nc2ccccc12	?	–	?	–	14.6µM
CCOC(=O)c1ccccc1NC(=O)N1CCN2CCCCC2C1 (stereo not given)	–	·	·	·	–
Cc1ccc(S(=O)(=O)c2cccc(S(=O)(=O)N3CCOCC3)c2)cc1S(=O)(=O)N1CCOCC1	–	–	–	–	?
NNC(=O)CN1C(=O)Nc2ccc(Cl)cc2C1c1ccccc1 (stereo not given)	–	–	–	–	–
COc1ccc(Cl)cc1C(=O)NCCCSc1ccccc1	–	–	-54	–	?
CC1CCN(C(=O)c2ccc(S(=O)(=O)Cc3cccc(F)c3)c([N+](=O)[O-])c2)CC1	?	–	-86	–	?
CCCOc1ccc(/C=N/Nc2ccccc2[N+](=O)[O-])c(O)c1	10.3µM	?	–	–	11.6µM
CCOC(=O)N1CCN(C(=O)CCS(=O)(=O)c2cc3c(cc2Cl)NC(=O)CO3)CC1	–	–	–	–	–
COC(=O)c1cn(-c2nc3ccccc3s2)nn1	?	–	–	–	16µM
CC(CN1CCN(C)CC1)OC(=O)c1cccc(F)c1 (stereo not given)	–	–	–	–	–
Cc1cn(CC(=O)NCCN2CCOCC2)c(=O)[nH]c1=O	–	–	–	–	–
COc1ccc2nc(C)cc(Nc3ccccc3OC)c2c1	?	–	–	–	?
CC1(C)COC(c2cccc(C3=NC(C)(C)CO3)n2)=N1	–	–	–	–	–
CCCCn1c(=O)[nH]c(=O)c2c1nc(Cn1ncc(Cl)c(Cl)c1=O)n2CCC	4.61µM	11.6µM	-104.0	8.2µM	2.59µM
CCCNC(=O)C[C@H]1CC[C@@H]2[C@H](COC[C@@H](O)CN2C(=O)c2ccccn2)O1	–	–	–	–	–
COc1cc(C(=O)NCC2CCCO2)ccc1OCc1ccc(Cl)cc1 (stereo not given)	?	–	–	–	?
O=C1[C@@H]2CSCN2C(=O)CN1Cc1ccc(F)cc1	–	–	–	–	–
CN(C(=O)CSc1nc2ccc(Cl)cc2[nH]1)C1CCS(=O)(=O)C1 (stereo not given)	–	–	–	–	–
COc1cccc(C(=O)NCC(c2ccc(N(C)C)cc2)N2CCc3ccccc32)c1 (stereo not given)	8.2µM	·	·	·	?
Cc1nnc(C)c2c(C)n(-c3ccc4ncccc4c3)c(C)c12	11.6µM	–	–	–	?
CN1CCN(S(=O)(=O)c2cccc(S(=O)(=O)c3ccc(Cl)cc3)c2)CC1	?	–	–	–	16.4µM
COc1ccc(OC)c(Nc2cc(-c3ccccc3)nc(N)n2)c1	0.651µM	1.46µM	–	1.46µM	0.731µM
COc1ccc(CC(=O)Oc2ccc(F)c(F)c2)cc1S(=O)(=O)N1CCOCC1	–	–	–	–	–
Nc1ncnc2c1nc(Cl)n2[C@@H]1O[C@H](CO)[C@@H](O)[C@@H]1O	1µM	·	·	·	5µM
SMILES	DT40 TDP1 CPT	HT1080 IDH1KD tx	IL1B secr inh	HT1080-NT tox	DT40 TDP1 no CPT
O=C(c1cc(COc2c(F)cccc2F)on1)N1CCN(C2CCCCC2)C(=O)C1	?	–	–	–	?
COc1ccccc1N1CCN(S(=O)(=O)CCNC(=O)CC2CCCCC2)CC1	16µM	–	–	–	16µM
COc1ccc(S(=O)(=O)N2CCCN(Cc3cccc(F)c3)CC2)cc1	20.6µM	–	–	–	?
CCn1c(SCC(=O)c2ccccc2)nnc1-c1ccoc1C	–	–	–	–	–
Cc1nn(C(=O)c2ccc(Br)cc2)c(C)c1S(=O)(=O)N1CCOCC1	–	·	·	·	–
Cn1cnnc1SCCOc1ccc(Cl)cc1	–	–	-80	–	–
N#CC(c1ccc(F)cc1)c1ccc(C(=O)c2ccc(F)cc2)cc1 (stereo not given)	?	–	?	–	21µM
O=C(C1=COCCO1)N1CCN(c2nc3ccc([N+](=O)[O-])cc3s2)CC1	9.2µM	–	–	–	5.2µM
CCOC(=O)N1CCN(S(=O)(=O)c2c(C(=O)N3CCCCC3)c(C)n(C)c2C)CC1	–	–	–	–	–
O=C(NCc1ccccc1Cl)c1ccc(NC(=O)c2nsc3ccccc23)cc1	18µM	·	·	·	18µM
COc1ccc(CCNc2nc(-c3cccnc3)cs2)cc1OC	?	–	–	–	?
